Compounds without any hit were thinned out: in the full panel of roughly 83,000, 20% have a hit.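 Growth was measured after 48 h exposure to one concentration of compound in 96-well plates. Values under 10 count as active.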 The source made the active and inactive calls.
test system: SK-MEL-5 melanoma; experiment: NCI-60 one-dose screen, 48 h (100 = growth as untreated, 0 = no growth, -100 = all killed); conditions: 10 µM unless noted
Procedure: Growth inhibition of the SK-MEL-5 human tumor cell line is measured as a screen for anti-cancer activity. Cells are grown in 96 well plates and exposed to the test compound for 48 hours. Compounds are tested at a single concentration, which is 10^-5 M for most compounds. The reported endpoint is percent growth (GI% or GIPRCNT), where numbers from 0 - 100% represent growth inhibition, and numbers from -100% - 0 represent cell death. For example, a value of 40 represents 60% growth inhibition. A value of 0 means no net growth occurred over the course of the experiment. A value of -40 indicates 40% of cells at the beginning of the experiment died by the end of the experiment. A value of -100 means all cells are dead at the end of the experiment.
NCI-60 Human Tumor Cell Lines Screen was performed using the standard one-dose NCI protocol, which is described in more detail at https://dtp.cancer.gov/discovery_development/nci-60/default.htm.
Compounds with GIPRCNT values below 10 were considered active. Activity score was based on GIPRCNT using the following formula: […]
Score is 0 for GIPRCNT values of 100 or above, 50 for GIPRCNT values of 0, and 100 for GIPRCNT values of -100.

Row | Compound | growth
1 | CCN1CCN(C(=O)[C@]23CC[C@@H](C)[C@H](C)[C@@H]2C2=CC[C@@H]4[C@@]5(C)C/C(=C/c6cccnc6)C(=O)C(C)(C)[C@@H]5CC[C@@]4(C)[C@]2(C)CC3)CC1 | -23.4% (active)
2 | N#Cc1nc(-c2ccccc2)oc1S(=O)(=O)N1CCN(c2ccc(F)cc2)CC1 | 86.1% (inactive)
3 | CSC(SC)=C(C#N)c1nc2ccccc2s1 | 27.9% (inactive)
4 | C=C1C(=O)O[C@H]2[C@H]1CC/C(COC(=O)/C=C\C(=O)NCc1ccc(Cn3c(=O)sn(CCCCC)c3=O)cc1)=C\CC[C@@]1(C)O[C@@H]21 | 106% (inactive)
5 | C=Cc1cnc(Nc2ccc(OC)cc2)nc1NCCCNC(=O)C1CCC1 | 37.5% (inactive)
6 | COc1ccc(/C(C)=C(/c2ccc(OCCCN(C)C)cc2)c2ccc(OC(=O)c3ccccc3)cc2)cc1 | 85.7% (inactive)
7 | O=c1nc(-c2ccccc2)c2cc(-c3ccc(C(F)(F)F)nc3)ccc2[nH]1 | 94.8% (inactive)
8 | C[C@@H]1O[C@@H](O[C@@H]2C[C@H](c3ccc4c(c3O)C(=O)C3=C(C4=O)[C@@]4(O)C(=O)C[C@](C)(O)C[C@@]4(O)C=C3)O[C@H](C)[C@H]2O)CC[C@@H]1O[C@H]1C[C@@H](O)[C@H](O)[C@@H](C)O1 | 101% (inactive)
9 | CCN1C(=O)N(CC)C2C1NC(=S)N2/N=C/c1ccc(C(F)(F)F)cc1 (stereo not given) | 52% (inactive)
10 | Cc1ccc(S(=O)(=O)c2nc(-c3ccccc3)oc2Sc2nc3ccccc3s2)cc1 | 53.3% (inactive)
11 | O=C1C(Nc2ccccn2)=C(I)C(=O)c2ncccc21 | -98.9% (active)
12 | COc1ccccc1N(C(C)=O)C1=C(Cl)C(=O)c2ccccc2C1=O | -69.9% (active)
13 | Oc1ccc(/C=C/c2ccc(O)cc2)cc1 | 52% (inactive)
14 | CCN1C(=O)N(CC)C2C1NN=c1s/c(=C3\C(=O)N(CC(C)C)c4ccccc43)c(=O)n12 (stereo not given) | 14.9% (inactive)
15 | CCn1c(-c2cc3c([nH]c4ccccc43)c(-c3cccc(O)c3)n2)n[nH]c1=S | -1.38% (active)
16 | CCNC(=O)Oc1ccc(/C(=C(/C)Cc2ccc(OC)cc2)c2ccc(OCCN3CCCCC3)cc2)cc1 | 46.2% (inactive)
17 | Cc1c(CC(=S)N2CCOCC2)nnn1-c1cccc(C(F)(F)F)c1 | 99.8% (inactive)
18 | C/C=C(/C)n1cnc2c(Nc3ccccn3)nc(Cl)nc21 | 101% (inactive)
19 | CCc1n(Cc2ccc3ccccc3n2)cc[n+]1Cc1ccc2ccccc2n1 | -36.3% (active)
20 | O=C1/C(=C/c2ccc(O)c(O)c2)COc2ccc(-c3ccccc3)cc21 | 23.2% (inactive)

Row | Compound | growth
21 | C=C1C(=O)O[C@H]2[C@H]1CC/C(COC(=O)c1cc3cc(Cl)ccc3[nH]1)=C\CC[C@@]1(C)O[C@@H]21 | -88.6% (active)
22 | Nc1nc(N)c2c(n1)NC(c1cccc(Nc3ccnc4cc(C(F)(F)F)ccc34)c1)CC(c1ccccc1)=N2 (stereo not given) | 21.9% (inactive)
23 | Nc1ccc(-c2csc(-n3[nH]c(=O)ccc3=O)n2)cc1 | -99.6% (active)
24 | CCCCNC(=O)Oc1ccc(/C(=C(/C)Cc2ccc(OC)cc2)c2ccc(OCCN3CCCCC3)cc2)cc1 | 57% (inactive)
25 | O=C1Nc2c(C(=O)O)cccc2/C1=N/c1n[nH]c(=S)s1 | 102% (inactive)
26 | O=C(/C=C/c1ccccc1)c1ccc(Nc2nc(Nc3ccc(F)cc3)nc(Nc3ccc(Cl)cc3)n2)cc1 | 79% (inactive)
27 | O=[N+]([O-])c1ccc(-c2cn3nc(-c4c[nH]c5ccccc45)sc3n2)cc1 | 91.2% (inactive)
28 | Cc1ccc(-c2nc(-c3cn(C)c4ncccc34)cs2)cc1 | -84.9% [100 µM] (active)
29 | Cc1ccc(C=C2C(=O)NC(=O)NC2=O)cc1 | 100% (inactive)
30 | COc1cc(/C=C/C(=O)c2ccc(-n3cc(CN4CCN(c5cc6c(cc5F)c(=O)c(C(=O)O)cn6C5CC5)CC4)nn3)cc2)ccc1O | 78.7% (inactive)
31 | C[n+]1ccc(CCc2c[nH]c3ccccc23)cc1 | 104% (inactive)
32 | O=C(Nc1ccccc1O)c1ccc(CNC(=O)c2ccsc2Nc2ccnc(C(F)(F)F)c2)cc1 | -8.81% (active)
33 | O=c1ccc(=O)n(-c2nc(-c3ccc([N+](=O)[O-])cc3)cs2)[nH]1 | 95.6% (inactive)
34 | C#Cc1cccc(Nc2nc(C)nc3cc(NC(=O)CCl)ccc23)c1 | -94% (active)
35 | C#CCNC(=O)[C@]1(C)CCC[C@@]2(C)[C@H]1CC=C1C=C(C(C)C)CC[C@@H]12 | 102% (inactive)
36 | Clc1ccccc1-c1cnn2cc(-c3ccccc3)cnc12 | 93.2% (inactive)
37 | COc1ccc(/C=C/C(=O)c2cc3c(N)c(C(=O)Nc4cccc(Cl)c4C)sc3nc2C)cc1 | -28.9% (active)
38 | Cc1ccc(/C=C/C(=O)Nc2ncc(Cc3ccc(F)cc3)s2)o1 | 45.3% (inactive)
39 | Cc1ccccc1Nc1cc(O)c2c(=O)cc(-c3ccccc3)oc2c1 | 23.5% (inactive)
40 | Nc1nc(N)c2c(n1)NC(c1ccc(Cl)cc1)C1CCc3ccccc3C1=N2 (stereo not given) | 7.87% (active)
